Measurements taken from ChEMBL document CHEMBL3988442, “University of Dundee, Small-Polar-MMV Screening Library” (2021).
Hit rate of the full screen: of about 69,000 compounds, about 950 (1.4%) showed an effect of 50% or more. What follows is part of a selection rich in strong results, with near analogues and random picks from the rest.

What follows are compounds tested on Mycobacterium tuberculosis (assay: Cornell M. t heat shock assay; also: in the data most compounds retested in dose-response had high values).
Format: functional, organism-based
Parameters: dose or concentration left out as unconfirmed
For `CCC(=O)N1CCN(C(=O)CCn2cccn2)CC1`, the “Percent Effect” value was 10.75%. With `CCCc1nn(Cc2ccc(Br)s2)c(=O)o1` the “Percent Effect” value was 31%. For `C=C(C)COc1cccc(CNCc2nc3ccccc3c(=O)[nH]2)c1`, the “Percent Effect” value was 22.25%. In the case of `CC(C)Nc1nc(N2CCCC2)nc2c1CN(C(C)C)CC2`, the “Percent Effect” value is reported as 101.9%. In the case of `CC(C)Cc1cc(CN2C[C@H]3CC[C@@H]2CN(Cc2cscn2)C3)n[nH]1`, the “Percent Effect” value is reported as 107.7%. For `Cn1cc(-c2cnc(N3CCOCC3)nc2)cc1C(=O)NCCO.O=C(O)C(F)(F)F`, the “Percent Effect” value was 10.75%. With `O=C(CC1CC1)N1CCC2(CCCN(CCOc3ccccc3)C2)C1.O=C(O)C(F)(F)F` (centres undefined) the “Percent Effect” value was -8.964%. For `O=C(Nc1c(N2CCCC2)cccc1N1CCCC1)c1ccccn1`, the “Percent Effect” value was 104.6%. With `CC(C)c1cc(=O)[nH]c(C(C)(C)N)n1.Cl` the “Percent Effect” value was -1.854%. For `CC(C)n1c2ccccc2c2c1cc(C(=O)NCCO)n2C(=O)N(C)C`, the “Percent Effect” value was 20.51%. `CCS(=O)(=O)N1CCOCC2(CCN(c3ccccn3)C2)C1.O=C(O)C(F)(F)F` (centres undefined) was tested, and the “Percent Effect” value was -24.76%. For `Cc1csc(CN2CCC[C@]3(C[C@@H](Oc4ccccn4)CO3)C2)n1.O=C(O)C(F)(F)F.O=C(O)C(F)(F)F`, the “Percent Effect” value was -18.33%. In the case of `Cn1nc(C(=O)N2CCOCC2)cc1C(=O)Nc1ccc(Cl)cc1Cl`, the “Percent Effect” value is reported as 13.26%. In the case of `COc1ccc(CN2C[C@@H]3CC[C@H](C2)N(S(=O)(=O)C2CC2)C3)cc1`, the “Percent Effect” value is reported as -4.175%. In the case of `Cl.O=C(NCc1ccc(Cl)cc1)N1CCN(CC(O)C2CC2)CC1` (centres undefined), the “Percent Effect” value is reported as 7.084%. `NC[C@H]1CC[C@H](C(NC(=O)c2ccccc2)c2ccccn2)CC1` (some centres undefined) was tested, and the “Percent Effect” value was 15.73%. `Oc1cccc(-c2cc(C3CCN(Cc4cncnc4)C3)ccn2)c1` (centres undefined) was tested, and the “Percent Effect” value was 20.76%. In the case of `CC(C)C(=O)N1CCN(C(=O)c2cscn2)[C@H]2CS(=O)(=O)C[C@H]21`, the “Percent Effect” value is reported as 73.31%. With `CCCc1cc(=O)n(CC(=O)NCCOC)c(-n2nc(C)cc2C)n1` the “Percent Effect” value was 103.9%. In the case of `Cc1cnc(Nc2cccc(C3CCCN3C(=O)CO)n2)s1` (centres undefined), the “Percent Effect” value is reported as -6.272%. For `CCc1cc(=O)[nH]c(SCc2ccccn2)n1`, the “Percent Effect” value was 70.99%. `CCc1cc(NCCc2cnccn2)n2nc(C)c(C)c2n1` was tested, and the “Percent Effect” value was 78.14%. In the case of `O=C(N[C@H]1CN(Cc2ccsc2)[C@@H]2CCCO[C@H]12)C1CC1.O=C(O)C(F)(F)F`, the “Percent Effect” value is reported as 2.811%. With `Cc1ccc(CNC(C)c2cc(F)ccc2N2CCN(C)CC2)o1` (centres undefined) the “Percent Effect” value was -35.24%. With `CCc1cn[nH]c1C1CCN(c2cc(C)c3ccc(OC)cc3n2)CC1` the “Percent Effect” value was -17.8%. With `O=C(NCC1CC1)C1CN(c2ncccn2)Cc2ccnn2C1.O=C(O)C(F)(F)F.O=C(O)C(F)(F)F` (centres undefined) the “Percent Effect” value was 12.91%. With `CN(Cc1cc2cc(F)ccc2[nH]1)c1cc(C2CCCNC2)ncn1` (centres undefined) the “Percent Effect” value was 27.99%. In the case of `Cc1ccc(-c2cn[nH]c2C2CCCN(c3nccc(N)n3)C2)cc1` (centres undefined), the “Percent Effect” value is reported as 65.07%. For `COCCN1CCC2(CC1)CC(NC(=O)CN(C)C)c1ccccc1O2.O=C(O)C(F)(F)F.O=C(O)C(F)(F)F` (centres undefined), the “Percent Effect” value was -9.867%. With `CCN1CCOCC2(CCCN(C(=O)c3ccncc3F)C2)C1.O=C(O)C(F)(F)F` (centres undefined) the “Percent Effect” value was -0.7478%. For `O=C(O)C(F)(F)F.O=C1CC(c2ccccc2)C2(CCN(Cc3nccs3)CC2)N1` (centres undefined), the “Percent Effect” value was -1.259%. For `CNc1cc(C)nc(C2CCN(CCO)CC2)n1`, the “Percent Effect” value was -3.64%. For `c1ccc(CNc2ccccc2N2CCCC2)nc1`, the “Percent Effect” value was 50.65%. In the case of `O=C(O)C(F)(F)F.O=C([C@@H]1C[C@@H]2CCN(CCc3ccccc3)C[C@H]2O1)N1CCCC1`, the “Percent Effect” value is reported as 7.524%. With `O=C(O)C(F)(F)F.O=C([C@H]1C[C@H]2OCC[C@H]2N(CC2CCOCC2)C1)N1CCCCO1` the “Percent Effect” value was -2.02%. For `CC(=O)OC1CN(c2nc3c(C)cccc3s2)C1`, the “Percent Effect” value was -13.72%. For `COC1CN(C(=O)CC(C)(C)C)CCC(=O)N(C)c2ccccc21` (centres undefined), the “Percent Effect” value was 48.93%. In the case of `CCOC1COC2(CCN(CC3CC3)CC2)C1.O=C(O)C(F)(F)F` (centres undefined), the “Percent Effect” value is reported as -11.36%. With `Cc1ccc(N2CCO[C@H]3CN(Cc4cnn(C)c4)C[C@H]32)nn1.O=C(O)C(F)(F)F.O=C(O)C(F)(F)F` the “Percent Effect” value was 3.052%. `COCc1ccc(C(=O)N2CCC(c3cc4ncc(C)nc4[nH]3)C2)cc1` (centres undefined) was tested, and the “Percent Effect” value was 6.722%. With `Cc1cc(Nc2nc(C)cs2)nc(C2CCCCN2CCO)n1` (centres undefined) the “Percent Effect” value was 103.2%. For `CC(=O)NCc1noc2c1CN(Cc1cccs1)CC2`, the “Percent Effect” value was 18.13%. With `O=C(O)C(F)(F)F.O=C(c1ccco1)N1CCCC2(CCN(c3nncs3)C2)C1` (centres undefined) the “Percent Effect” value was 42.37%. In the case of `CCn1ncc2c1C(COC)CN(c1ncc(F)cn1)C2.O=C(O)C(F)(F)F.O=C(O)C(F)(F)F` (centres undefined), the “Percent Effect” value is reported as 55.18%. In the case of `CC(C)c1cc(NCC(O)CO)n2nccc2n1` (centres undefined), the “Percent Effect” value is reported as 7.568%. `CO[C@H]1C(=O)N(C)C2(CCNCC2)[C@@H]1C(=O)Nc1ccccc1` was tested, and the “Percent Effect” value was 47.74%. With `CCOCCCNC(=O)c1cn(C(C)(C)C)c2ncccc12` the “Percent Effect” value was 48.73%. For `O=C(C1CC1)N1CC[C@@H]2[C@H](CC1)N(Cc1cccnc1)CCS2(=O)=O.O=C(O)C(F)(F)F.O=C(O)C(F)(F)F`, the “Percent Effect” value was -20.85%. For `CC(=O)NC1CCN(c2cc(C3CCNCC3)nc(C)n2)C1` (centres undefined), the “Percent Effect” value was -7.027%. `CCN(CC)S(=O)(=O)N1CCc2nc(C3CCNCC3)ncc2C1.Cl` was tested, and the “Percent Effect” value was -7.475%. With `O=C(c1cc(COc2ccc3c(c2)OCO3)[nH]n1)N1CCSCC1` the “Percent Effect” value was 62.66%. In the case of `O=C(O)C(F)(F)F.O=C1C[C@H]2[C@@H](CCN2C(=O)Cc2cccs2)N1Cc1cccnc1`, the “Percent Effect” value is reported as -27.42%. In the case of `CCCC(=O)Nc1ccc2c(c1)C1(CCOCC1)CN2CCOC.O=C(O)C(F)(F)F`, the “Percent Effect” value is reported as 15.62%. For `CCC(C)[C@H](N)c1nnc(SCC(=O)Nc2cc(C)ccc2C)o1.Cl` (some centres undefined), the “Percent Effect” value was -10.79%. `Cc1cccc(CN2CCc3nnc(Cn4cccc4)n3CC2)n1.O=C(O)C(F)(F)F` was tested, and the “Percent Effect” value was -14.44%. `Cc1nn(C)c2c(=O)n(CC(=O)NCc3ccc(N(C)C)cc3)ccc12` was tested, and the “Percent Effect” value was 2.829%. `CCc1nc(NCc2ccccn2)c2c(n1)c(C)nn2C` was tested, and the “Percent Effect” value was -15.98%. With `COCCN1CCc2c(CNC(=O)c3nccn3C)cncc2C1.Cl.Cl.Cl` the “Percent Effect” value was 7.945%. In the case of `CN(CCc1ccncc1)Cc1nccn1Cc1ccccc1`, the “Percent Effect” value is reported as 9.887%.
